Assay [1] can be described thus: inhibitors of TNFa-induced NFkB p65 translocation, primary screen, imaging, HUVEC, MLSMR starter and 10KST1 sets (AID 438;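 active = inhibition above 20% together with a positive visual image hit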;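 also: compound added about 3h40 before a 20 min TNFalpha stimulation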;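 as to inhibition: signal is the nuclear over cytoplasmic p65 intensity ratio per well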). The following applies: HUVEC TNFa-induced p65 nuclear translocation; cell count: measured here: nuclei count (cytotoxicity indicator), at 2.08 µM; inhibition: at 2 µM, stronger effect = higher value, 0% TNFa-plus-vehicle, 100% no-TNFa wells.
Assay [2] in a line: inhibitors of mutant huntingtin aggregation, primary screen, imaging, exon1htt(103Q)mCFP cells, high-content imaging (AID 483).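 Also: compound exposure lasted 3 days before fixation.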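 As to nuclei count: percent of the per-plate median nuclei count of sample wells.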 The following applies: exon1htt(103Q)mCFP cell line, aggregate imaging, at 2 µM; inhibition of aggregation: stronger effect = higher value; nuclei count: measured here: cell count, toxicity.
A short description of assay [3]: inhibitors of E-selectin induction by TNFa, primary screen, imaging, HUVEC, immunofluorescence, MLSMR starter and 10KST1 sets (AID 487;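 active = visually confirmed hit in the image check and inhibition above 20%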;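 as to inhibition: signal is fraction of cell area covered by stained E-selectin grains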;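 as to nuclei count: 100% = median nuclei count of all wells on the same plate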). The following applies: HUVEC TNFalpha-induced E-selectin immunofluorescence imaging, at 2 µM; inhibition: stronger effect = higher value; nuclei count: measured here: cell number, toxicity.
Assay [4] can be described thus: DUSP6 inhibitors restoring Erk phosphorylation by chemical complementation, primary imaging in DUSP6-transfected HeLa (AID 609;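 active = compounds giving at least 50% inhibition in the cell-based MKP-3 phosphatase rescue imaging test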;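 as to inhibition: phospho-Erk level distribution per well compared with pooled transfected vehicle control wells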). The following applies: HeLa MKP-3 transfected, phospho-Erk imaging KS statistic, at 10 µM, cells stimulated with TPA for 15 min.
Assay [5] concerns the target Dual specificity protein phosphatase 6 (Homo sapiens) (UniProt Q16828). The assay is described as above. The following applies: HeLa MKP-3 transfected, phospho-Erk imaging KS statistic; at 10 µM; stronger effect = higher value; cells stimulated with TPA for 15 min.
The target in assay [6] is Voltage-gated potassium channel subunit beta-2 (Rattus norvegicus) (UniProt P62483). Put plainly: KvBeta enzyme negative modulators, primary screen, biochemical, NADPH fluorescence (AID 622;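 active = fluorescence slope higher than the sample average by over 3 SD, cut at about -0.22 in these data, passing the limit was not always enough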;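 also: slope of raw intensity against log time taken from 70 to 1610 s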). The following applies: recombinant KvBeta, 4-cyanobenzaldehyde reduction, at 10 µM, stronger effect = higher value.
Chain of Voltage-gated potassium channel subunit beta-2 (Rattus norvegicus) (P62483 whole entry, looked up): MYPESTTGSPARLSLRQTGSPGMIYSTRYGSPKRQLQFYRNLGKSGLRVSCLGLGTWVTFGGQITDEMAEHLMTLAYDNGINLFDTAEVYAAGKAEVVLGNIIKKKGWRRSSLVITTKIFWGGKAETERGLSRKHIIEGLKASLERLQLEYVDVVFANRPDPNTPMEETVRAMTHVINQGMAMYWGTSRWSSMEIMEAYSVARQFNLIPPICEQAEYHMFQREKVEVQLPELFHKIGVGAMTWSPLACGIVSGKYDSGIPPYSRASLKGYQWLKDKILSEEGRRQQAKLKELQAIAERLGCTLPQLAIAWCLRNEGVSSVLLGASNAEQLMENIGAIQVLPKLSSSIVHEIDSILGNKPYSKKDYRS
For assay [7] the target is unchanged. Description: KvBeta positive modulators, primary screen, biochemical, NADPH fluorescence (AID 623;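 active = NADPH fluorescence slope more negative than the mean of all samples by about 3 SD, 99.7% confidence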;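 also: fluorescence intensity change per second fitted from 20 to 320 s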). As to conditions: Recombinant KvBeta, NADPH fluorescence decrease slope, 10 min; at 10 µM; stronger effect = lower value.
For assay [8], the target named is Alpha-2C adrenergic receptor (Homo sapiens) (UniProt P18825). Description: modulators of alpha2C/GIRK thallium flux, primary screen, cell-based, HEK293 alpha2C/GIRK1/2 (AID 624;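 active = fluorescence slope after compound addition differing from the mean of all screened samples at 99.7% confidence, in either direction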;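 also: slope of fluorescence ratio to pre-addition baseline per second over 15 to 24 s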). The following applies: thallium flux BTC fluorescence, at 10 µM, actives lie on both sides.
Chain of Alpha-2C adrenergic receptor (Homo sapiens) (P18825 whole entry, looked up): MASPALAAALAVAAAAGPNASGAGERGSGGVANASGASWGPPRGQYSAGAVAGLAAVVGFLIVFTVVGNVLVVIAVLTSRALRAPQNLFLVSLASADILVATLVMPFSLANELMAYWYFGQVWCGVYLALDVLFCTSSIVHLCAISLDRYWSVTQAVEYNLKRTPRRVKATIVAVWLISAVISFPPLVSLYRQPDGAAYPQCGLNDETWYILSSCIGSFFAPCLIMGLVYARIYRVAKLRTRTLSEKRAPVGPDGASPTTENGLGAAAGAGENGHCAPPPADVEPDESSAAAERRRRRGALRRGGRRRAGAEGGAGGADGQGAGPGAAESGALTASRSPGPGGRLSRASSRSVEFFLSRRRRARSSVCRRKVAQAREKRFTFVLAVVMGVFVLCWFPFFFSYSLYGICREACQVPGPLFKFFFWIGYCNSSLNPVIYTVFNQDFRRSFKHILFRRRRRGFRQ
A short description of assay [9]: inhibitors of Chlamydomonas gravitaxis, primary screen, whole organism, Chlamydomonas reinhardtii, WT vs cilia-less mutant, absorbance, 96-well (AID 463189;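 active = inhibition at or above 50% relative to wild type and mutant plate controls; inactive = inhibition below 50%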;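 also: 0% = wild type cc124 cells in DMSO and 100% = ciliumless bld1 mutant cells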). The following applies: OD600 absorbance, 2 days, at 10 µM, stronger effect = higher value.
A short description of assay [10]: inhibitors of Sendai virus-induced IRF3 signaling, primary screen, TLR/RLR signaling modifier project, cell-based, Sendai virus stimulus, luciferase, 10K MLSCN set (AID 602276;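 active = inhibition at or above 50% at 10 µM; inactive = inhibition below 50%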;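 also: firefly luciferase from ISG56 promoter only with Renilla not read in this screen; 0% = Sendai virus plus DMSO and 100% = medium plus DMSO without virus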). The following applies: HEK293 RL24 IRF3 luciferase reporter, at 10 µM, stronger effect = higher value. Background: A reporter such as luciferase makes a cellular process visible.
Assay [11] can be described thus: inhibitors of poly I:C-induced TLR3 signaling, primary screen, cell-based, poly I:C stimulus, luciferase, 10K MLSCN set (AID 602277;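 active = inhibition of the reporter signal at or above 50%; inactive = inhibition below 50%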). The following applies: HEK293-TLR3 RL24 IRF3 luciferase reporter, at 10 µM, stronger effect = higher value.
Assay [12] addresses Muscarinic acetylcholine receptor M4 (Homo sapiens) (UniProt P08173). Description: compounds altering M4/GIRK thallium flux, either direction, primary screen, M4 allosteric agonist project, cell-based, HEK293 M4/GIRK, BTC-AM (AID 625;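 active = fluorescence slope after compound addition differing from the mean of all tested samples at 99.7% confidence, mostly higher but some lower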;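 also: thallium influx through GIRK channels coupled to M4 in HEK293 cells with BTC-AM dye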). As to conditions: at 10 µM, actives lie on both sides.
Assay [13] can be described thus: inhibitors of larval lipid processing in zebrafish, primary screen, whole organism, PED6 fluorescence, gall bladder and intestine (AID 686;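 active = a full or partial loss of lipid-probe fluorescence in the fish gall bladder, intestine or both, judged by eye; inactive = no fluorescence loss, or compound toxic to the fish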;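 also: larvae 5 to 7 days old with five fish per well; signal comes from phospholipase A2 cleavage of quenched PED6 carried via bile; overnight exposure to compound and PED6 before scoring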). The following applies: Zebrafish larvae PED6 lipid processing, fluorescence scoring; screened at 20 µM (by protocol).
The mark [14] stands for this setting: measured here: cell density z-score.
Where [15] appears, read: measured here: nuclear c-Myc green intensity z-score.
Setting [16] is: measured here: nuclear pErk red intensity z-score, stronger effect = higher value.

Activity calls are given as the source filed them.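 The calls were made as follows, unless noted: active = visual image review flags a hit and inhibition of aggregation exceeds 20%; inconclusive = visual hit but inhibition at or below 20%; inactive = no hit on visual image review.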

As a reminder, the inhibition is the drop in the measured response relative to a control, in per cent.

Chain of Dual specificity protein phosphatase 6 (Homo sapiens) (Q16828 whole entry, looked up): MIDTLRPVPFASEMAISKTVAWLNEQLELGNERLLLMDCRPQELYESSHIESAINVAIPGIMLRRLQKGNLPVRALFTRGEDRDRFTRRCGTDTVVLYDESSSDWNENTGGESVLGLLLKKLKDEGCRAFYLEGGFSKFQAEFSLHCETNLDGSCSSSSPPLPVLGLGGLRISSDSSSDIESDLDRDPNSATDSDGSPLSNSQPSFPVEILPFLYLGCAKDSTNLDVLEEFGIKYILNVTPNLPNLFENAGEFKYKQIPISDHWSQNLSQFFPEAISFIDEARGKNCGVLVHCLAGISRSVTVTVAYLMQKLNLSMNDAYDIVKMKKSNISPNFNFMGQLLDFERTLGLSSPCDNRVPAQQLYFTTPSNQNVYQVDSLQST
Chain of Muscarinic acetylcholine receptor M4 (Homo sapiens) (P08173 whole entry, looked up): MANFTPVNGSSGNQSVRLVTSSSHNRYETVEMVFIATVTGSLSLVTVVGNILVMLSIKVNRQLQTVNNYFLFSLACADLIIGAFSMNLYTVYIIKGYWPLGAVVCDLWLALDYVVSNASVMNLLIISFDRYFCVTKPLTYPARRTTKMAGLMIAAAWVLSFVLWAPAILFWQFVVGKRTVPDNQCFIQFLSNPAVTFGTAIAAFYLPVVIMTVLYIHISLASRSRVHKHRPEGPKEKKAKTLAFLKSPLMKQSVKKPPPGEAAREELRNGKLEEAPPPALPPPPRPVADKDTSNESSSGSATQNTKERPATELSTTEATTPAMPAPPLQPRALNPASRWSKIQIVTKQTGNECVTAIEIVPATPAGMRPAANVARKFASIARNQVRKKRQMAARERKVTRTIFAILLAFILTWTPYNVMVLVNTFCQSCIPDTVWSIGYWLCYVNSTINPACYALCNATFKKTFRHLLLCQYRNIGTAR

Turning to `CC(C(=O)O)c1ccc(-c2ccccc2)c(F)c1` (centres undefined), the cell count in assay [1] was determined as 557. For the same compound, the inhibition in assay [1] is -7.8% (inactive); in assay [3] it was -48.5% (inactive); in assay [5], 23.4% (inactive); in assay [9] it was 42.5% (inactive); in [10], 18.5% (inactive); in [11], 42.9% (inactive). For the same compound, the inhibition of aggregation in assay [2] is -18.5% (inactive). The nuclei count in [2] was determined as 101%; in [3], 113%. The figures for the z-score in assay [4] (setting [14]), in assay [4] (setting [15]) and in [4] (setting [16]) were 2.7, -2.89 and 0.18, respectively. Further, the fluorescence slope in assay [6] is -0.456 (inactive). Further, the NADPH fluorescence slope in [7] is -6e-05 (inactive). Also, the slope in [8] was 0.0055 (inactive).

For `CCC1CCCCN1c1nc(-c2ccncc2)nc2ccccc12` (centres undefined), in assay [1], the cell count was found to be 503. Also, the inhibition is 0.5% (inactive) in [1]; 12.1% (inactive) in assay [3]; 14% (inactive) in assay [5]; 132% (active) in assay [9]; 24.2% (inactive) in assay [10]; 30.3% (inactive) in assay [11]. Also, the inhibition of aggregation in [2] is 7.3% (inactive). Besides, the results for the nuclei count in assay [2] and in [3] were 91.9% and 126%, respectively. Also, the z-score in [4] (setting [14]) was 1.04; in assay [4] (setting [15]) it was -0.92; in assay [4] (setting [16]), 0.299. Moreover, in [6], the fluorescence slope was -0.391 (inactive). The NADPH fluorescence slope in assay [7] is -0.000148 (inactive). Moreover, the slope in [8] was 0.00736 (inactive).

Take `Cc1cc(OCC(=O)Nc2ccc3oc(-c4ccncc4)nc3c2)ccc1Cl`: the cell count in assay [1] worked out at 485. Further, the inhibition is -6.9% (inactive) in assay [1]; -81.7% (inactive) in [3]; 7.73% (inactive) in [5]; -0.755% (inactive) in assay [9]; -19.3% (inactive) in assay [10]; -47.1% (inactive) in assay [11]. In assay [2], the inhibition of aggregation is -19.2% (inactive). For the same compound, the nuclei count in [2] was found to be 100%; in [3], 122%. The z-score is 0.451 in [4] (setting [14]), -0.406 in assay [4] (setting [15]) and -0.15 in assay [4] (setting [16]). Besides, the fluorescence slope in assay [6] is -0.458 (inactive). Moreover, the NADPH fluorescence slope in assay [7] is -1.3e-05 (inactive). Moreover, the slope in assay [8] was 0.00694 (inactive).

With `O=C(NCc1cccnc1)/C(=N\O)c1ccccc1`, the cell count in assay [1] stood at 415. The inhibition in assay [1] is -4.8% (inactive); in assay [3] it was -66.8% (inactive); in assay [5], 5.95% (inactive); in assay [9], -9.8% (inactive); in assay [10], 6.94% (inactive); in [11], 4.43% (inactive). Besides, the inhibition of aggregation in assay [2] was -9.8% (inactive). In addition, the nuclei count in assay [2] stood at 100%; in assay [3], 97.2%. Moreover, the results for the z-score in assay [4] (setting [14]), in assay [4] (setting [15]) and in assay [4] (setting [16]) were 0.444, 0.0712 and -0.943, respectively. For the same compound, the fluorescence slope was -0.424 (inactive) in assay [6] and 0.00494 (inactive) in assay [12]. Moreover, the NADPH fluorescence slope in assay [7] was 1.4e-05 (inactive). For the same compound, the slope in assay [8] was 0.00513 (inactive). Moreover, in [13], the result was inactive.

For the compound `COc1cccc(C2C(C(=O)c3cc4ccccc4o3)=C(O)C(=O)N2CCN(C)C)c1OC` (centres undefined), the cell count in assay [1] was 516. In addition, the inhibition was -3.4% (inactive) in assay [1]; -49.8% (inactive) in assay [3]; 22.7% (inactive) in assay [5]; 20.6% (inactive) in [9]; 9.6% (inactive) in assay [10]; 6.82% (inactive) in [11]. Further, the inhibition of aggregation in [2] is 31% (inactive). For the same compound, the nuclei count in [2] was found to be 87.3%; in assay [3], 124%. The figures for the z-score in assay [4] (setting [14]), in assay [4] (setting [15]) and in [4] (setting [16]) were 0.445, -1.47 and -1.27, respectively. Also, the figures for the fluorescence slope in [6] and in [12] were -0.492 (inactive) and 0.00523 (inactive), respectively. The NADPH fluorescence slope in [7] is -4.6e-05 (inactive). The slope in assay [8] was 0.0034 (inactive). For the same compound, the compound was called inactive in assay [13].
